High-throughput results deposited in PubChem by National Center for Advancing Translational Sciences (NCATS).
The list is not random: actives were taken first. Their share in the collection is about 8.7%.
VACV Venus inh: inhibitors of vaccinia virus (Venus reporter); Vaccinia virus Venus reporter expression, fluorescence; Potency, µM (series often up to 36.5 µM), without a hit: at the top dose activity change, negative = inhibition, hits mostly inhibitors; actives 0.46% (n = 330,000); AID 720580; calls by dose curve; tested in A549 cells; also: nearly all actives have a fitted effect of over 30% in size
Pf growth 48h: inhibits P. falciparum growth in the first generation, 48 h; P. falciparum luciferase growth in erythrocytes, 48 h; Potency, µM (titrated, usually from 28.7 µM), for inactives: at the highest dose activity change, negative = inhibition, most hits filed as inhibitors; actives 5.9% (n = 310,000)
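Firefly luciferase activity from engineered P. falciparum reports growth; inhibitors lower the luminescent signal. Cultures contained 2% hematocrit erythrocytes at 0.1% final parasitemia.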
Pf growth 96h: P. falciparum growth inhibition at 96 hour, primary screen for plastid delayed-death inhibitors. P. falciparum luciferase reporter growth, 96 h. Potency, µM (top dose mostly 28.7 µM), without a hit: top-dose activity change, negative = inhibition, hits mostly inhibitors. actives 6.9% (n = 320,000)
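P. falciparum expressing integrated firefly luciferase, in erythrocytes at 2% hematocrit, 0.05% parasitemia, incubated with compounds 96 h at 37 C, 5% CO2. Growth inhibition read as loss of luminescence; two-generation exposure targets delayed-death apicoplast inhibitors.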
Vaccinia mCherry: inhibitors of vaccinia virus infection (mCherry reporter signal); Vaccinia virus mCherry reporter infection, fluorescence; Potency, µM (doses to about 36.5 µM), without a hit: top-dose activity change, negative = inhibition, usual class: inhibitors; actives 0.63% (n = 310,000); AID 720579; calls by dose curve; tested in A549 cells; also: nearly all actives have a fitted effect of over 35% in size
AMA1-RON2 inh: inhibitors of Plasmodium falciparum AMA1-RON2 interaction; AlphaScreen AMA1-biotinylated RON2 peptide binding; Potency, µM (series often up to 58.2 µM), without a hit: top-dose activity change, negative = inhibition, hits mostly inhibitors; actives 0.2% (n = 360,000); AID 720542;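 also: 0% = vehicle wells and -100% = peptide control; nearly all actives have a fitted effect of over 45% in size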
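AMA1 (3D7) with his tag at 25 nM final met compounds first, then biotinylated RON2 peptide at 25 nM; detection used donor plus acceptor beads, 10 µg/mL apiece, read by AlphaScreen after 30 min at room temperature.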
Numbers without * were called inactive; ! = repeats disagree; [ ] = dose if it differs, or a comment. Unless noted, calls follow the shape of the dose curve; as a rule, active = well fitted curve in the direction sought with a large enough effect; inconclusive = small, poorly fitted or top-dose-only effect, or another doubt; inactive = no such curve, though single readings can be large; an effect the other way counts as inactive or inconclusive. Unless noted, % is scaled to controls: 0 for no effect and ±100 for the full control effect; potency is read from the fitted curve at half-maximal effect.

For CCN(Cc1ccccc1OC)CC1CCCN(CCc2cccc(OC)c2)C1 (configuration not stated) the results were VACV Venus inh -17%, Pf growth 48h inconclusive, Pf growth 96h 4%, Vaccinia mCherry -19% and AMA1-RON2 inh -9%.
COc1cc(CN2c3ccc(Br)cc3C(=O)CS2(=O)=O)cc(OC)c1 was read as VACV Venus inh -11% and Vaccinia mCherry -2%.
Screening Cc1ccnc(Nc2nc(-c3sc(C)nc3C)cs2)c1 returned VACV Venus inh inconclusive, Vaccinia mCherry 3.5µM* and AMA1-RON2 inh -11%.
COC(=O)c1[nH]c2ccc(F)cc2c1NC(=O)CCN1CCN(Cc2ccc3c(c2)OCO3)CC1 was read as VACV Venus inh inconclusive, Pf growth 48h 12µM*, Pf growth 96h -1%, Vaccinia mCherry -15% and AMA1-RON2 inh 8%.
For CCCCOc1ccc(N2CC(C(=O)NCCc3ccc(OC)c(OC)c3)CC2=O)cc1 (configuration not stated) the results were VACV Venus inh -13%, Pf growth 48h -15%, Pf growth 96h 12µM*, Vaccinia mCherry -11% and AMA1-RON2 inh -5%.
`CC(C)CC(=O)O/N=C1\C(=O)N(Cc2ccc(Cl)cc2)c2ccc([N+](=O)[O-])cc21` gave Pf growth 48h inconclusive and Pf growth 96h 5.2µM*.
CCc1ccc(Oc2c(C(F)(F)F)oc3c(CN4CCN(CC)CC4)c(O)ccc3c2=O)cc1 was read as VACV Venus inh -21% and Vaccinia mCherry -9%.
For NC(C(=O)O)[C@H](O)C(=O)O (some centres not stated) the results were VACV Venus inh -10% and Vaccinia mCherry -1%.
Screening COC(=O)c1cccc(-n2c(CCC(=O)O)ccc2-c2ccc(OC)cc2)c1 returned VACV Venus inh -21% and Vaccinia mCherry -29%.
Screening CCN(CC)c1cccc(OCC(=O)N2c3ccccc3CC2C)c1 (configuration not stated) returned Pf growth 48h 9.3µM*, Pf growth 96h inconclusive and AMA1-RON2 inh -24%.
O=C(CSc1nnc2c(n1)[nH]c1ccccc12)N1CCCCC1 was read as VACV Venus inh -22%, Pf growth 48h inconclusive, Pf growth 96h inconclusive, Vaccinia mCherry -15% and AMA1-RON2 inh 5%.
CCOc1ccc2c(c1)-c1c(ssc1=S)C(C)(C)N2C(=O)CSC1=NCCS1 was read as VACV Venus inh -12%, Pf growth 48h inconclusive, Pf growth 96h 1.7µM*, Vaccinia mCherry -16% and AMA1-RON2 inh 10µM*.
For Cc1ccc2c(c1)C1CN(C)CCC1N2C(=O)COc1ccccc1F (configuration not stated) the results were VACV Venus inh 5%, Pf growth 48h inconclusive, Pf growth 96h 12µM*, Vaccinia mCherry -3% and AMA1-RON2 inh -12%.
`Cc1cccc2sc(NC(=O)C3CCCN(S(=O)(=O)c4cccc5nonc45)C3)nc12` (configuration not stated) gave VACV Venus inh -7%, Pf growth 48h 12µM*, Pf growth 96h inconclusive and AMA1-RON2 inh 8%.
`Cc1ccc(C2c3[nH]c4ccccc4c3CCN2C(=O)c2ccccc2Br)cc1` (configuration not stated) gave VACV Venus inh -12% and Vaccinia mCherry -13%.
Screening Cc1cc(Nc2cc(Cl)ccc2C)n2nc(Cc3ccccc3)nc2n1 returned VACV Venus inh -10% and Vaccinia mCherry -18%.
Screening Cc1nc2ccc(Br)cn2c1C(=O)N/N=C\c1ccccc1Cl returned Pf growth 48h 70%, Pf growth 96h 3.3µM* and AMA1-RON2 inh -2%.
Screening COc1ccccc1OCC(O)Cn1nc(C)cc1C (configuration not stated) returned VACV Venus inh -10%, Pf growth 48h -3%, Pf growth 96h inconclusive, Vaccinia mCherry -12% and AMA1-RON2 inh -10%.
Cc1cc(C)cc(C(=O)Nc2ccc(NC(=O)c3cccs3)cc2)c1 was read as VACV Venus inh inconclusive, Pf growth 48h inconclusive, Pf growth 96h 4%, Vaccinia mCherry 10µM* and AMA1-RON2 inh 0%.
`C[C@@H](C(=O)N1CCN(C(=O)OC(C)(C)C)CC1)n1cc(-c2cn([C@@H](C)C(=O)N3CCN(C(=O)OC(C)(C)C)CC3)nn2)nn1` gave Pf growth 48h 37% and Pf growth 96h 71%.
